Screening results from PubChem.
MITF primary = human MITF inhibition, primary screen; O75030; AlphaScreen MITF homodimerization, bead proximity signal; inhibition, % at 2.6 µM; hit rate 0.91% among 650,000; AID 1259374; in the data active means inhibition above about 50%;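 further: 0% = vehicle wells with protein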
FBW7 act = human FBW7 E3 ligase activation, primary screen | Q969H0 | AlphaScreen FBW7–phospho-cyclin E peptide binding, activator screen | normalized activity (activation), % at 26.1 µM | hit rate 0.13% among 650,000; in the data active means normalized activity above about 1.9%;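 further: purified mutant Fbw7 with reduced substrate affinity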
TEAD-YAP block = TEAD-YAP interaction inhibition; HEK-TIYL cells, TEAD-Gal4/YAP UAS-luciferase luminescence; inhibition, % at 9.12 µM; hit rate 1.4% among 640,000; in the data active means inhibition above about 32%;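 further: 0% = median of test compound wells and 100% = reference inhibitor wells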
GPR151 ag = human GPR151 activation. activation, % at 11.2 µM. hit rate 1% among 650,000. PathHunter beta-arrestin GPR151 cells, luminescence; in the data active means activation above about 4.9%;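 further: 0% = median of compound wells and 100% = cells with positive control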
Target sequence (Q8TDV0 whole entry, looked up): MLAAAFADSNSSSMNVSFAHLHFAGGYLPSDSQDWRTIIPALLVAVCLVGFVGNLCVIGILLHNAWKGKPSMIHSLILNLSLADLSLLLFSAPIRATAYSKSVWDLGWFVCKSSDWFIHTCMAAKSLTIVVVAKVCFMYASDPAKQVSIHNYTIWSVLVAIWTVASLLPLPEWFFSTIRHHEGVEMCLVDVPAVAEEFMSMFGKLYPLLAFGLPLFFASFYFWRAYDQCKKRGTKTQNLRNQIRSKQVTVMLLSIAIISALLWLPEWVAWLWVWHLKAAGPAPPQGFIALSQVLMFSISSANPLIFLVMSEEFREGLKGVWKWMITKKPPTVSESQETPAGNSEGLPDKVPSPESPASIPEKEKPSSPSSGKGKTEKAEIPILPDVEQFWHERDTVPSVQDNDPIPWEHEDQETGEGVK
The depositor's hits bear a star. Hits are enriched below; roughly 3.5% of the tested compounds scored in any of these assays.

SMILES	MITF primary	FBW7 act	TEAD-YAP block	GPR151 ag
O=C(O)CCc1nc(-c2ccc(Cl)cc2Cl)no1	1.2	-0.1	-3.8	1.0
N#Cc1c(NC(=O)CCc2ccccc2)sc2c1CCC2	-5.1	0.0	39.5*	0.9
COc1cccc(-c2nnc(-c3ccc(N)cc3)o2)c1	-3.7	0.0	40.6*	-1.1
COc1ccc(C2=NC(c3ccc(Cl)cc3)NC(c3cc(Br)ccc3O)C2)cc1 (stereo unspecified)	9.6	0.0	-5.2	2.2
CC(=O)c1ccc(NC(=O)c2cn(-c3ccccc3)nc2-c2ccc(C)cc2)cc1	19.0	0.8	-5.0	0.5
COc1ccc(C(=O)Nc2ccc(OCc3ccccc3)cc2)c(OC)c1	14.8	0.3	89.7*	-1.4
CCOc1cc(CN2CCN(S(=O)(=O)Cc3ccccc3)CC2)ccc1OC	-8.5	0.1	13.0	0.8
CCN1CCN(CCCCOc2ccc([N+](=O)[O-])c(C)c2)CC1	13.1	0.2	1.1	-1.8
COc1ccc(O)c(/C=N/NC(=O)/C(=C\c2cccs2)NC(=O)c2ccccc2)c1	10.4	-0.1	58.3*	1.8
CN1C(=O)S/C(=C\c2cc([N+](=O)[O-])ccc2Cl)C1=O	-7.3	-0.1	-4.3	-1.5
Nc1ccc(NC2=C(N3CCCCC3)C(=O)c3ccccc3C2=O)cc1	-6.1	-0.5	-1.2	-0.7
CC(C)NC(=O)CNC(=O)Cn1cnc2sc3c(c2c1=O)CCCC3	-1.5	-0.1	-10.2	1.4
CCOC(=O)CN1CCN(c2ccc(Br)cn2)CC1	-8.0	0.2	44.5*	-0.5
O=C1C2ON(c3ccccc3)C(c3cccc([N+](=O)[O-])c3)C2C(=O)N1c1ccccc1 (stereo unspecified)	4.2	0.0	12.4	0.2
Oc1ccc(-c2cnc3ccc(NCc4cccs4)nn23)cc1	-11.9	-0.1	61.8*	2.8
COc1ccc([C@@H]2C[C@H](C(=O)Nc3cccc(O)c3)N(C)S(=O)(=O)N2)cc1	-1.6	-0.1	9.3	-0.4
COc1ccccc1OCC(=O)N1CCC(CO)(CCc2ccccc2)CC1	8.3	0.3	-1.7	0.7
Cc1ncn(-c2ccc(Nc3ncc4cccc(-c5ccncc5)c4n3)cc2)n1	3.6	0.6	45.4*	1.7
COC(=O)c1ccc(Br)c(S(=O)(=O)N2CCCCC2)c1	13.4	1.9*	7.3	-0.9
O=C(O)c1cccc(N/N=C/c2cc(Br)cs2)c1	13.8	-0.1	37.8*	-8.1
CCCNC(=O)CCS(=O)(=O)c1nc(-c2ccc(OC)cc2)cc(C(F)(F)F)n1	2.9	2.1*	9.7	-0.1
Oc1ccc(C2=Nn3c(nnc3-c3cccc(F)c3)SC2)cc1O	2.3	-0.5	60.5*	-0.9
Cc1cccc(NC(c2ccc(C(F)(F)F)cc2)c2ccc3cccnc3c2O)n1 (stereo unspecified)	6.8	-1.1	76.9*	-1.0
CCC(C)Nc1ncnc2ccccc12 (stereo unspecified)	-3.1	-0.3	38.6*	-0.2
N#CC1=C(N)Oc2ccc3ccccc3c2C1c1cccnc1 (stereo unspecified)	-3.4	-0.1	57.3*	0.7
SMILES	MITF primary	FBW7 act	TEAD-YAP block	GPR151 ag
COc1ccccc1C1C(C(=O)OC2CCCC2)=C(C)NC2=C1C(=O)CC(c1ccccc1)C2 (stereo unspecified)	1.7	2.6*	-2.0	0.8
Cc1ccccc1CN1CCCN(C)CC1	4.8	-0.1	9.2	0.4
COc1ccc(C(=O)CSc2nc(C3CC3)nc3c2c(=O)n(C)c(=O)n3C)cc1	-0.9	0.0	6.3	1.5
CCCCCCCNc1nc(N2CCOCC2)nc(N2CCOCC2)n1	10.4	0.0	-1.2	-0.8
Cc1cccc(NC(=O)CSc2nc3c(c(=O)n2C)SCC3)c1C	3.1	0.0	37.1*	-0.7
CCOC(=O)c1sc(NC(=O)CSc2nnc(CNC(=O)c3ccccc3F)n2-c2cccc(C)c2C)c(C(=O)OCC)c1C	8.5	0.1	3.8	0.1
CC1CN(c2ccc(S(C)(=O)=O)cc2F)CC(C)O1 (stereo unspecified)	6.7	0.5	-5.6	-1.1
COc1ccc(/C=C/C(=O)Nc2ccc(S(=O)(=O)N3CCCCCC3)cc2)cc1	5.5	0.0	32.1*	1.1
N#Cc1cccc(Cn2c(-c3nonc3N)nc3ccccc32)c1	15.3	0.1	48.1*	-0.8
CCOC(=O)c1[nH]c(C)c(C(=O)Nc2cccc(Cl)c2)c1C	-22.5	0.1	46.0*	0.3
COc1cccc(-c2nnc3n2N=C(c2ccc(O)c(O)c2)CS3)c1	6.0	-0.5	57.8*	-0.1
COc1ccccc1NC1=C(N2CCCCC2)C(=O)c2ccccc2C1=O	-1.7	0.1	62.1*	1.6
CCOC(=O)c1[nH]c(C)c(C(=O)/C=C/c2ccc(N(C)C)c([N+](=O)[O-])c2)c1C	12.9	0.1	49.7*	1.0
CCCC(=O)Nc1ccccc1-c1nc2cc3ccccc3cc2[nH]c1=O	-0.6	-0.1	55.0*	0.6
Cc1nnc(C2CCCN(C(=O)Nc3ccc(Cl)cc3)C2)s1 (stereo unspecified)	-13.7	-0.1	-3.9	0.3
O=[N+]([O-])c1c(N2CCCC2)ncnc1N1CCCC1	-1.7	0.0	6.0	0.5
CC(=O)N(C1=C(N2CCOCC2)C(=O)c2ccccc2C1=O)c1ccccc1	11.8	-0.3	64.3*	-2.5
COc1ccccc1C(=O)NC(=S)Nc1ccc(C(C)=O)cc1	-9.3	-0.1	-26.8	0.4
CCOC(=O)c1cc2cccc(NS(=O)(=O)c3ccc(OC)cc3)c2[nH]1	-4.0	-0.1	52.3*	0.0
CCSCCOC(=O)C1=C(C)NC2=C(C(=O)CC(c3cccs3)C2)C1c1ccc(F)cc1 (stereo unspecified)	-4.6	0.8	11.2	-1.1
Cc1cccc(NC(=O)c2cccc3c2SCCC3=O)n1	10.6	0.1	-7.4	-0.6
Cc1c(C(=O)O)c(O)cc2c1C(=O)c1c(O)c([C@H]3O[C@H](CO)[C@@H](O)[C@H](O)[C@H]3O)c(O)c(O)c1C2=O	89.5*	-0.5	0.0	-1.5
CCOC(=O)Cn1cc(C(=O)OC)c2ccccc21	13.7	2.3*	-1.9	2.9
O=C(Cn1cnc2c(-c3ccc(F)cc3)csc2c1=O)NCCc1ccccc1	-0.8	0.0	7.4	-0.2
c1coc(-c2nc3ccccn3c2Nc2ccc3c(c2)OCCO3)c1	-3.6	-0.3	41.4*	-1.6
SMILES	MITF primary	FBW7 act	TEAD-YAP block	GPR151 ag
COc1ccc(CN2CCN(C3CCCC3)CC2)cc1Br	23.1	-0.1	2.2	-0.8
CCCCOc1ccc(NC(=O)C2CCCCC2C(=O)O)cc1 (stereo unspecified)	8.5	0.5	3.6	0.2
O=C(c1cc([N+](=O)[O-])cc([N+](=O)[O-])c1)n1cnc2ccccc21	20.8	1.0	-7.2	-0.9
N#C/C(=C\c1ccc(Cl)cc1Cl)c1nc(-c2cc3cc(Br)ccc3oc2=O)cs1	-0.3	0.3	6.5	1.0
O=S(=O)(Cc1ccc(Cl)cc1)Nc1ccc2c(c1)OCCO2	3.2	-0.1	40.7*	0.0
COc1cc(Nc2cc(C(=O)NC3CC3)ccn2)cc(OC)c1OC	0.0	-0.3	-9.4	-0.5
COc1cc(OC)c2c(c1)C1C=CCC1C(c1ccc(C(=O)O)cc1)N2 (stereo unspecified)	73.3*	-1.4	-1.3	-0.5
CCc1ccc2[nH]c(C)c(CN3CCOCC3)c(=O)c2c1	4.6	0.0	-2.8	1.5
